Screening results from PubChem BioAssay.
GPR151 ag: activators of human GPR151, primary screen, cell-based, PathHunter beta-arrestin, luminescence; AID 1508602, 2020; actives 1% (n = 650,000); PathHunter beta-arrestin GPR151 cells; G-protein coupled receptor 151 (Homo sapiens), Q8TDV0; activation, % at 11.2 µM; in the data active = activation above about 4.9%;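 also: 0% = median of compound wells and 100% = cells with positive control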
Target sequence (Q8TDV0 whole entry, looked up): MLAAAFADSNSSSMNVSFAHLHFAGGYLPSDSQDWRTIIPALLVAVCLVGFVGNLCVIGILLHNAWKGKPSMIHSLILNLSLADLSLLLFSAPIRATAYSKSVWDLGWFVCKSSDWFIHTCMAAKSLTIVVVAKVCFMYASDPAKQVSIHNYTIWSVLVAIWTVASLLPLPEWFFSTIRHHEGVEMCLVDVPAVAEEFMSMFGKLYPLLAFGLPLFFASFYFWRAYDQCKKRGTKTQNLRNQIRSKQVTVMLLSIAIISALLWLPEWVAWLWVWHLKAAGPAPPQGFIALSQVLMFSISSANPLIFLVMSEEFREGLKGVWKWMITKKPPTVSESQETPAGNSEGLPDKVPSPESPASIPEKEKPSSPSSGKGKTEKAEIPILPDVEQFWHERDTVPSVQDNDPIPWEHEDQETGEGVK
MITF inh: MITF inhibitors, primary screen, biochemical, AlphaScreen, human; inhibition, % at 2.6 µM; AlphaScreen MITF homodimerization, bead proximity signal; actives 0.91% (n = 650,000); AID 1259374, 2018; Microphthalmia-associated transcription factor (Homo sapiens), O75030; in the data active = inhibition above about 50%;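 also: 0% = vehicle wells with protein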
TEAD-YAP inh: TEAD-YAP interaction inhibition, primary screen, TEAD-YAP interaction inhibitor project, luminescence, HEK-TIYL cells | TEAD-Gal4/YAP UAS-luciferase luminescence | inhibition, % at 9.12 µM | actives 1.4% (n = 640,000) | AID 1259422, 2018; in the data active = inhibition above about 32%;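 also: 0% = median of test compound wells and 100% = reference inhibitor wells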
FBW7 act: FBW7 E3 ligase activators, primary screen, biochemical, AlphaScreen, human; normalized activity (activation), % at 26.1 µM; actives 0.13% (n = 650,000); F-box/WD repeat-containing protein 7 (Homo sapiens), Q969H0; AlphaScreen FBW7–phospho-cyclin E peptide binding, activator screen; AID 1259310, 2017; in the data active = normalized activity above about 1.9%;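 also: purified mutant Fbw7 with reduced substrate affinity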
Numbers without * were called inactive; . = no result given. The list is not random: actives were taken first. Their share in the collection is about 3.5%.

SMILES | GPR151 ag | MITF inh | TEAD-YAP inh | FBW7 act
c1cncc(-c2nnc(SCc3nc4ccccc4[nH]3)o2)c1 | -0.6 | -6.4 | 44.0* | 0.0
CCOc1ccc(N=Cc2c(C)[nH]n(-c3ccccc3)c2=O)cc1 | 2.1 | 0.6 | 0.4 | -0.3
Oc1ccc(-c2cnc3ccc(NCc4cccs4)nn23)cc1 | 2.8 | -11.9 | 61.8* | -0.1
OCCCNc1ccc2ncc(-c3cccc(O)c3)n2n1 | -0.1 | -10.8 | 72.0* | -0.4
C=CCc1cc(C)ccc1OCCN1CCCC1 | 2.3 | 11.3 | -2.2 | -0.1
CCN(CC)C(=O)C1CCCN(c2nc(C)cc(NCc3cccc(C(F)(F)F)c3)n2)C1 (stereo unspecified) | -1.6 | 2.9 | 35.2* | 0.0
Cc1ccc2oc(-c3ccc(NC(=O)C(F)(F)F)cc3)nc2c1 | -4.6 | 2.3 | 71.3* | 0.1
CC(=O)N1CCc2c(sc(NC(=O)c3cc(Cl)sc3Cl)c2C#N)C1 | 1.1 | -7.4 | 12.5 | 0.9
CCn1c(C)nc2c(C)[n+](CC(=O)c3ccc(Br)cc3)ccc21 | -0.8 | -5.5 | 38.1* | -0.1
O=C(CSc1nc2ccccc2[nH]1)Nc1ccc(Cl)c(C(=O)O)c1 | 0.2 | -2.6 | -3.5 | -0.6
CC(C)n1cnc2c(NCc3nc4ccccc4[nH]3)nc(-c3ccc(C(=O)N4CCN(C)CC4)cc3)nc21 | -1.2 | 6.8 | 65.4* | 0.4
Cc1ccc(C)c(-c2csc(NC(=O)c3ccc(S(=O)(=O)N4CCOCC4)cc3)n2)c1 | -0.2 | -7.0 | 42.4* | 0.0
O=C(O)c1cccc(COc2ccc(CO)cc2Cl)c1 | -13.0 | 10.6 | 95.0* | 1.1
CCOC(=O)c1cc2cccc(NS(=O)(=O)c3ccc(OC)cc3)c2[nH]1 | 0.0 | -4.0 | 52.3* | -0.1
CCCCC/C=C\C=C\C(O)CCCCCCCCCC(=O)O (stereo unspecified) | -0.6 | 1.0 | . | .
CCCNc1nc(Nc2cccnc2)nc2c1ncn2-c1ccsc1 | -0.1 | -0.3 | 61.0* | -0.1
O=C(Oc1coc(CSc2ncccn2)cc1=O)c1cc2ccccc2oc1=O | -1.8 | 26.1 | 3.2 | -0.1
CC1(C)CC(=O)C2=C(C1)NC(=O)CC2c1cc([N+](=O)[O-])ccc1Cl (stereo unspecified) | -1.1 | -12.9 | 0.6 | -0.1
Cc1ccc(S(=O)(=O)NCc2ccccc2)cc1 | -1.3 | 6.5 | . | 0.1
COc1cccc(C(=O)Nc2ccc(-c3ccccc3)cc2)c1 | -2.2 | -1.6 | -15.8 | -0.1
CCCN(CCC)C(=O)C(CC)Sc1nc2n[nH]c(C)c2c(=N)n1-c1cccc(OC)c1 (stereo unspecified) | 1.0 | 10.5 | 49.9* | 0.0
COc1cc(Cl)cc(/C=N\NC(=O)C2COc3cc4ccccc4cc3O2)c1O (stereo unspecified) | -0.9 | -10.3 | 52.7* | -0.3
O=C(Nc1ccc(S(=O)(=O)NCCc2ccccc2)cc1)c1ccc([N+](=O)[O-])cc1 | -1.0 | -15.4 | 31.9* | 0.3
CCOc1ccccc1CN1CCC(C(=O)NCc2ccc(C)cc2)CC1 | -0.2 | 21.1 | 5.2 | -0.1
CCOC(=O)C1=C(c2ccccc2)N=c2s/c(=C\c3ccc(N(CC)CC)cc3OC)c(=O)n2C1c1ccccc1OC (stereo unspecified) | -0.2 | 13.3 | 1.2 | 0.2
SMILES | GPR151 ag | MITF inh | TEAD-YAP inh | FBW7 act
Cc1cccc(NC(=O)C2CCCN2C(=O)NC2CCCCC2)c1C (stereo unspecified) | 2.4 | -3.7 | 5.2 | -0.1
Cc1cc(C(=O)Nc2ccc3c(c2)OCCO3)cs1 | -4.6 | 9.8 | 40.7* | 0.0
CN=c1scc(-c2ccccc2F)n1/N=C/c1ccsc1 | -7.9 | 15.8 | 99.1* | 0.2
COc1ccc(C(=O)NC(=S)Nc2cccc(C(=O)O)c2)cc1 | 2.4 | -0.9 | 61.4* | 0.0
O=C(NCCO)C(=O)NCc1ccc2c(c1)OCO2 | -1.3 | -14.1 | 1.1 | 1.1
O=C(COc1ccc2c(=O)c(-c3ccc(Cl)cc3)coc2c1)OC1CCCCC1 | 0.6 | -11.2 | -6.3 | -0.1
O=C(Nc1cc(-c2ccncc2)c[nH]c1=O)C1Cc2c(ccc3ccccc23)O1 (stereo unspecified) | -0.9 | 7.4 | 32.8* | 0.0
CCCCCNC(=O)C(=O)NCC1CCCN1S(=O)(=O)c1ccc(C)cc1 (stereo unspecified) | 0.8 | -3.4 | 49.1* | 0.1
COc1cccc2cc(-c3csc(N)n3)c(=O)oc12 | -9.1 | 0.5 | 48.8* | -0.1
Oc1ccc(/C=N/Nc2nc(Nc3ccccc3)nc(Nc3ccccc3)n2)c(O)c1 | -0.1 | 7.7 | 50.8* | -0.2
CCCCN(CCCC)CC(O)CN(c1ccc(C)cc1)S(=O)(=O)c1ccccc1 (stereo unspecified) | -0.2 | -7.9 | 4.8 | 0.0
CC1CCc2c(sc3ncn4c(=O)n(CC(=O)NC5CCCCC5)nc4c23)C1 (stereo unspecified) | -2.1 | 10.7 | 11.0 | 1.0
CCOC(=O)N1CCc2c(sc(NC(=O)c3cc(Cl)sc3Cl)c2C#N)C1 | -0.8 | -6.0 | 32.4* | -0.1
COC(=O)c1cccc(NS(=O)(=O)c2ccc(OC)c(Cl)c2)c1C | -2.1 | 20.9 | -7.8 | 1.1
CCc1c(C)sc(NC(=O)C(Cl)(Cl)Cl)c1C(=O)OC | 2.8 | 10.3 | -5.0 | -0.1
c1ccc2c(c1)CCN(c1nc3cc4c(cc3s1)OCCO4)C2 | -5.2 | 3.6 | 88.7* | -0.3
CNC(=O)c1ccccc1Nc1nc(Nc2ccc(N3CCOCC3)c(F)c2)ncc1Cl | 1.8 | -3.0 | 63.0* | 0.0
COC(=O)c1cc(S(=O)(=O)N2CCc3ccccc32)cn1C | 3.3 | 14.7 | -0.3 | 0.0
CCN1C(=O)/C(=C/c2ccc(O)c(I)c2)N(C)C1=S | 3.8 | -2.1 | -7.8 | -0.3
CCOc1cc(CN2CCN(S(=O)(=O)Cc3ccccc3)CC2)ccc1OC | 0.8 | -8.5 | 13.0 | 0.1
CNC(=O)c1ccccc1Nc1nc(Nc2ccc(-n3cnc(N4CCOCC4)n3)cc2)ncc1Cl | 0.6 | 19.9 | 31.2 | 0.1
Oc1ccc(-c2cnc3ccc(NCc4ccc(F)cc4)nn23)cc1 | 0.4 | -18.0 | 40.2* | -0.1
COC(=O)COc1ccc(-c2nc3ccccc3s2)cc1OC | -2.3 | -7.1 | 2.1 | -0.1
COc1ccc(CCNc2nc(Nc3ccncc3)nc3c2ncn3-c2ccsc2)cc1 | 0.2 | 5.8 | 42.5* | 0.0
O=C(c1ccc(Cn2nnc3ccccc3c2=O)cc1)N1CCc2ccccc2C1 | 0.1 | -6.8 | 1.7 | 0.0
CN(C)S(=O)(=O)c1ccc(C(=O)Nc2nc3ccc(Cl)cc3s2)cc1 | -0.2 | -8.3 | -11.6 | -0.1
